Test results as given in PubChem BioAssay AID1845 (The Scripps Research Institute Molecular Screening Center, 2009).
Hit rate of the full screen: of about 290,000 compounds, about 490 (0.17%) were called active. Cut-off read from the data, not from the text of the source: active = inhibition above about 37%; inactive = the rest. The sample as a whole holds a higher share of actives than the screen did.

test: DNA intercalator displacement agents – biochemical, FID fluorescence, artefact control for HCV NS3 helicase inhibitor project, primary screen (AID 1845); conditions: DNA fluorescent intercalator displacement, at 7.9 µM, stronger effect = higher value;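 note: 0% = vehicle and 100% = reference compound; higher means more ethidium bromide displaced from hairpin DNA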

Row | SMILES | inhibition
1 | O=C(NCCN1CCN(C(=O)c2cccc([N+](=O)[O-])c2)CC1)C(=O)NCc1ccc(Cl)cc1 | -23.5% (inactive)
2 | Cc1cc(=O)[nH]c(Nc2cccc(Br)c2)n1 | -6.32% (inactive)
3 | Cc1ccc(C(=O)N/C(=C/c2ccc(-c3cccc([N+](=O)[O-])c3)o2)C(=O)NCCCN(C)C)cc1 | 41.5% (active)
4 | Cc1nnc(SCC(=O)N2c3ccccc3C(C)(c3ccc(Cl)cc3)CC2(C)C)s1 (centres undefined) | -27.2% (inactive)
5 | NC(=O)COC(=O)c1ccc2c(c1)C(=O)N(Cc1ccco1)C2=O | -2.94% (inactive)
6 | CCc1ccc(-c2cc(C(=O)NN3CCN(C)CC3)c3ccccc3n2)cc1 | 16.5% (inactive)
7 | O=C(NC1CCCCC1)C1CCC(CNS(=O)(=O)c2ccccc2)CC1 (centres undefined) | -36.5% (inactive)
8 | CN(C)c1cccc(C(=O)N2CCC(n3nccc3NC(=O)C3CCOC3)CC2)c1 (centres undefined) | -16.7% (inactive)
9 | CN(CCO)S(=O)(=O)c1ccc2c(c1)C(=O)c1cc(S(=O)(=O)N(C)CCO)ccc1-2 | 0.99% (inactive)
10 | CC(CCc1ccc(O)cc1)NCc1ccc(Cl)cc1Cl (centres undefined) | 12.2% (inactive)
11 | CC(=O)Nc1ccc(NC(=O)COc2ncnc3ccccc23)cc1 | -0.17% (inactive)
12 | CC(C)(C)c1ccc(/C=C/C(=O)NCCCn2ccnc2)cc1 | 4.7% (inactive)
13 | COc1ccccc1N(CC(=O)Nc1ccccc1C(=O)N1CCCC1)S(C)(=O)=O | -10.3% (inactive)
14 | Oc1c(Cl)cc(Cl)c(Cl)c1Cc1c(O)c(Cl)cc(Cl)c1Cl | 42.8% (active)
15 | CCCNC(=O)c1cnc(-c2ccccc2)nc1-c1ccccc1 | -20.5% (inactive)
16 | CCn1nnnc1SCC(=O)Nc1ccc(N(C)C)cc1 | -4.25% (inactive)
17 | COc1ccc(NC(=O)NNC(=O)COc2cc(C)c(Cl)c(C)c2)c(OC)c1 | -28% (inactive)
18 | COC(=O)c1ccc(/C=N/NC(=O)C(=O)N2CCCCCC2)cc1 | -24.6% (inactive)
19 | O=C(CSc1nc2nccnc2c(=O)n1Cc1cccs1)Nc1ccccc1F | -11.4% (inactive)
20 | CCc1cc(=O)oc2c(C)c(OCC(=O)N3CC[C@@]4(O)CCCC[C@H]4C3)ccc12 | -29.5% (inactive)
21 | CCN1CCN(c2ccc(S(=O)(=O)N3CCCCC3)cc2NC(=O)Cc2c(Cl)cccc2Cl)CC1 | 24.2% (inactive)
22 | CC(C)(C)OC(=O)CNC(=O)c1[nH]cnc1C(=O)N[C@@H](Cc1ccccc1)C(=O)OCc1ccccc1 | -34.4% (inactive)
23 | O=C(c1ccc(Cn2cc([N+](=O)[O-])cn2)o1)N1CCCC1 | -4.09% (inactive)

Row | SMILES | inhibition
24 | CN1CCN(NC(=O)Nc2ccc(Br)cc2)CC1 | -5.13% (inactive)
25 | CCc1ccc(NC(=O)COC(=O)c2cccs2)cc1 | -15% (inactive)
26 | CC(C)C[C@H](NC(=O)C1CCC(CNC(=O)[C@@H]2CCCN2C(=O)OC(C)(C)C)CC1)C(=O)O (some centres undefined) | -30.2% (inactive)
27 | COc1ccc(C(=O)N2CCCCC2C(=O)Nc2ccc(-n3nc(C)cc3C)cc2)o1 (centres undefined) | -43.5% (inactive)
28 | O=C(/C=C/c1ccco1)NC(=S)Nc1ccccc1Br | -8.41% (inactive)
29 | O=C(Nc1ccccc1)c1ccc2c(c1)OCCCO2 | -4.42% (inactive)
30 | CN(CC(=O)Nc1c(Cl)cccc1Cl)C(=O)CNC(=O)C1CCCCC1 | -9.61% (inactive)
31 | CCOC(=O)c1c(NC(=S)NC)sc2c1CCCC2 | -4.6% (inactive)
32 | O=C(/C=C/c1ccc([N+](=O)[O-])o1)NNC(=O)c1ccc(F)cc1 | -4.43% (inactive)
33 | O=C(O)CC(c1ccccc1F)N1Cc2ccccc2C1=O (centres undefined) | -5.32% (inactive)
34 | COc1ccc(OC)c(NC(=O)CN(Cc2ccc(Cl)cc2)S(C)(=O)=O)c1 | -26.1% (inactive)
35 | COc1ccc(-c2noc(CCCC(=O)NC3CCCC3)n2)cc1OC | -34.4% (inactive)
36 | NC(=O)C1CCN(Cc2nc3c(Br)cc(Br)cc3c(=O)[nH]2)CC1 | -3.04% (inactive)
37 | CC(NC(=O)CNC(=O)Cc1cccc2ccccc12)c1ccc(S(N)(=O)=O)cc1 (centres undefined) | -27.1% (inactive)
38 | COc1ccc(OC)c(C(C)NC(=S)Nc2ccc(S(=O)(=O)Nc3ncccn3)cc2)c1 (centres undefined) | -59.4% (inactive)
39 | CCOc1ccc(NC(=O)C(C)N2C(=O)c3ccccc3C2=O)cc1 (centres undefined) | -4.96% (inactive)
40 | CN(C)c1nc(Nc2ccc(Cl)c(Cl)c2)nc(N(C)C)n1 | -4.12% (inactive)
41 | O=C(CCN1C(=O)[C@H]2CC=CC[C@H]2C1=O)NCc1nc(-c2ccccc2)no1 | -33.7% (inactive)
42 | COCCNC(=O)c1ccc(S(=O)(=O)c2ccc(Cl)cc2)c(NC(C)=O)c1 | 0.74% (inactive)
43 | CCOC(=O)c1c(NC(=O)C2CCN(S(=O)(=O)c3ccc(Cl)cc3)CC2)sc2c1CCCC2 | 43.9% (active)
44 | O=C(N/N=C/c1ccc(OCC2COCCO2)cc1)c1ccc(Br)cc1 (centres undefined) | -19.9% (inactive)
45 | Cn1c(=N)n(CC(O)c2ccccc2)c2ccccc21 (centres undefined) | 2.17% (inactive)
46 | CC(C)c1cc(C(=O)N/N=C/C(Br)=C/c2ccccc2)n[nH]1 | -26.4% (inactive)

Row | SMILES | inhibition
47 | O=S1(=O)N=C(N(CCO)/N=C/c2ccccc2F)c2ccccc21 | -16.3% (inactive)
48 | O=C(Nc1ccc([N+](=O)[O-])cc1)OCCc1ccccn1 | 5.74% (inactive)
49 | C/C(=N/OC(=O)c1ccc(Br)cc1)c1ccc(C)cc1 | -5.35% (inactive)
50 | COc1cccc(NC(=O)N2C3CCCC2CC(NC(C)=O)C3)c1 (centres undefined) | -3.46% (inactive)
51 | CC(=O)c1cc(CN2CCC(n3nccc3NC(=O)c3ccccc3Cl)CC2)cs1 | -5.43% (inactive)
52 | Cc1cc(C)c2c(n1)nn1c(N3CCOCC3)cc(C)nc21 | -11.1% (inactive)
53 | O=CN1CCN(C(=O)c2ccc3c(c2)OCO3)CC1 | -1.4% (inactive)
54 | OC(CN=c1sc2ccccc2n1CC(O)COc1ccccc1)COc1ccccc1 (centres undefined) | -11.1% (inactive)
55 | CN(C)CCNC(=O)/C(=C/c1cccc([N+](=O)[O-])c1)NC(=O)c1ccccc1 | 14.4% (inactive)
56 | Cc1ccc(-n2c(SCC(=O)NCCC3=CCCCC3)nc3n[nH]c(C)c3c2=N)cc1Cl | -27.4% (inactive)
57 | CCN(CC)S(=O)(=O)c1ccc(N2CCOCC2)c(NC(=O)C2CSC3(C)CCC(=O)N23)c1 (centres undefined) | -32.7% (inactive)
58 | CCN(CC(=O)NCc1cccs1)C(=O)c1cccc(S(=O)(=O)Nc2ccccc2OC)c1 | -11.7% (inactive)
59 | CCOc1ccc(NC(=O)c2ccc(NC(=O)C3CCCO3)cc2)cc1 (centres undefined) | -28.7% (inactive)
60 | O=S(=O)(NCC1CC1)c1ccc(F)c(Cl)c1 | -2.55% (inactive)
61 | O=C(c1c(F)cccc1F)N1CCN(c2ncc(Br)cn2)CC1 | -20.1% (inactive)
62 | CC1CC(C)CN(CCCNC(=O)Cn2ncc3c([nH]c4ccccc43)c2=O)C1 (centres undefined) | 5.73% (inactive)
63 | CC(CN1CCCCC1)c1ccccc1 (centres undefined) | 4.77% (inactive)
64 | CC(C)c1ccc(Nc2nnc(SCC(=O)c3nnc(-c4ccccc4)o3)s2)cc1 | -16.9% (inactive)
65 | CC(C)C[C@@H](COc1ccccc1)N1CCN(CC(C)C)CCC1=O | -13.2% (inactive)
66 | O=C1c2ccccc2C(=O)c2c1cccc2N1CCN(Cc2ccccc2)CC1 | 8.12% (inactive)
67 | Cc1cc(O)c(C(=O)/C=C/c2c(F)c(F)c(F)c(F)c2F)c(=O)o1 | -15.9% (inactive)
68 | COc1ccccc1NC(=O)C(C)OC(=O)CC1CCCC1 (centres undefined) | -26.3% (inactive)
69 | O=C(Cn1ccc2cc(S(=O)(=O)N3CCCC3)ccc21)NCc1ccccc1 | -16.4% (inactive)

Row | SMILES | inhibition
70 | C=CCN(Cc1nc(-c2cc(OC)c3c(c2)OCO3)oc1C)C1CCS(=O)(=O)C1 (centres undefined) | -27.8% (inactive)
71 | Cc1cc(OCC(=O)N2CCN(c3ncccn3)CC2)ccc1Cl | -46.1% (inactive)
72 | O=C(C1CC(=O)N(c2ccc(F)cc2)C1)N1CCN(c2ccccc2)CC1 (centres undefined) | -24.8% (inactive)
73 | CCN(C(=O)CN1C(=O)/C(=C/c2ccc(F)cc2)SC1=S)C1CCS(=O)(=O)C1 (centres undefined) | -43.9% (inactive)
74 | O=C(O)CCCN1C(=O)C2C3c4ccccc4C(c4ccccc43)[C@@H]2C1=O (some centres undefined) | -12.3% (inactive)
75 | CCCNC(=O)N1CCC(c2ccc3c(c2)OCO3)CC1 | -7.97% (inactive)
76 | CC(C)C[C@H]1CN=C(Nc2ccccc2)N1CC1CCCCC1 | 3.71% (inactive)
77 | CN1C(=O)/C(=C/c2ccc(C(=O)NC3CCCC3)cc2)Oc2ccccc21 | 1.1% (inactive)
78 | N#C/C(=C\c1ccc(-c2cccc([N+](=O)[O-])c2)o1)C(=O)NCCN1CCOCC1 | 6.61% (inactive)
79 | CCOC(=O)C1(Cc2ccccc2C)CCCN(C(=O)c2ccc(COC)o2)C1 (centres undefined) | -43.4% (inactive)
80 | COc1ccc(CC(=O)N/N=C(\C)c2ccccn2)cc1 | -6.95% (inactive)
81 | O=C(c1cc(S(=O)(=O)N2CCOCC2)ccc1Cl)N1CCOCC1 | -0.42% (inactive)
82 | Nc1nc(Nc2ccccc2)nc(NCCO)c1[N+](=O)[O-] | -6.38% (inactive)
83 | Cc1cc([N+](=O)[O-])ccc1NC(=O)c1ccc(NC(=O)C(C)C)cc1 | -1.34% (inactive)
84 | COc1ccc(CC(=O)NC2CCSc3ccccc32)cc1OC (centres undefined) | -19.9% (inactive)
85 | Cc1ccccc1OCC(=O)Nc1nnc(S(=O)(=O)N2CCCC2)s1 | -35.4% (inactive)
86 | CN1CCN(CCCNC(=O)c2ccc(/C=C3\Oc4ccccc4N(Cc4ccc(Cl)cc4)C3=O)cc2)CC1 | 40.6% (active)
87 | COc1ccc(NC(=O)CCS(=O)(=O)c2cc3c(cc2Cl)NC(=O)CO3)cc1OC | -5.06% (inactive)
88 | Cc1ccn(CCC(=O)N2c3ccccc3CC2C)n1 (centres undefined) | -9.3% (inactive)
89 | Cc1c2cnn(CC(=O)NCCCN3CC(C)CC(C)C3)c(=O)c2c(C)n1Cc1ccc(Cl)cc1 (centres undefined) | 37.1% (active)
